From the supplement of paper PMC6555819

test system: PPARg:RXRa DBDmut IVT, anti-RXR (DBD mutation: RXRa K156A/R161A, NR concentration 270 nM, RXRa partner concentration 90 nM); assay: PBM binding z-score (relative to random genomic background probes); higher = stronger binding; sequences stand for … in GC…GCGATTGACAGCGTAGAATGAAGG
Summary of the method: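 Custom Agilent 4×180K protein-binding microarrays carried double-stranded probes. Their 34-nt variable regions held direct-repeat seeds, single-nucleotide variants, half-site ablations and random human genomic background sequences. Arrays were incubated 1 h with ligand-free nuclear receptor dimers in PBS pH 7.4, 2% milk, 0.02% Triton X-100, 1 mM DTT, 0.2 mg/mL BSA and 0.4 mg/ml salmon testes DNA. Antibodies against each partner (one per run) detected binding, and scanned fluorescence was regression-normalized. Binding z-scores use random background probes as reference.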

Sequence | PBM binding z-score
CAAGCTAGGTCAAGAGGTCAAAGTCCGCTTCCCG | 4.26
TTACCAAGGTGAAAGGTCGTTGAGGCACGCCTTG | 2.94
CCTGCTAGGTCTATGGTCAGCTAAAGCAGCTCGC | -0.291
AGTCATAGTTCACTAGGTAACGTAAGATTCAGCT | 1.88
ACTAGTTGGTAAGCTGAGGTCACACACAATTCGG | 0.595
GCTGCTAGGTCAGGTTGGTCGGCTAACGGGTACG | 2.56
CCTACTGGGCCAAGGTCTTTGATCAGTCAAAGCA | 3.2
ATATGAAGGTTATCGGGTCATTCAGTTTGCGCAT | 3.47
GCTGCTAGGTCAGGTTGGTCTGCTAACGGGTACG | 3.08
CTCGAAAGGTCGGTTGAGGTGAGTAAACGGATAA | -0.271
CGTCGGAGGACAGAAGGTCAGAGCTGTCCGCTTT | 0.0146
AGTCAAAGTTCACGAGGTAACGTAAGATTCAGCT | 1.37
ATATGTAGCTTAAGGGTCATTCAGGTTGGTTCGC | 0.343
CCGACTGGGCCATTCAGAGGTCATTGATCATATG | 3.29
ATCTCTAGGTAAAGTTCAGCGAAAGATCGATAGA | 2.11
CGTCCAAGGTCAGCAGGTCACTGAAAGCGACGTG | 3.75
TAGCCTAGGTCAGATCGGGGCAGTATACGCTATA | 1.23
CGTCCAAGGTCAACAGGTCAGTGAAAGCGACGTG | 3.88
CGTCAAAGTTCAACTAAGTTAACGTAAAGCACGC | 0.764
TCTAGGAGGACACGAAGGTCAGAGCTTTCCAGAG | 1.91
AGTCAAAGTTCACGACGAGGTAACGTAAAGCACG | 0.0759
CAAACTAGGTCACGAAAGGTCAACGTCGAATGAC | 8.6
